Laboratory results reported in PubChem BioAssay (Tox21).
Inconclusive results are not listed. Entries that show only a call come without a potency. Calls of active or inactive are those of the source. Unless noted, calls come from the whole dose curve; as a rule, active = well fitted curve in the direction sought with a large enough effect in the repeat runs; inconclusive = weak or mixed curves; inactive = no such curve, though single readings can be large; an effect the other way counts as inactive or inconclusive.

Tests used:
[1] = qHTS RealTime-Glo MT Cell Viability Assay in HepG2 cells - 16 hour (AID 1224885); note: nearly all actives have a fitted effect of over 50% in size
Summary of the method: (§1)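 HepG2 suspension premixed with RealTime-Glo reagents is plated at 600 cells per well and left 5 h at 37 C/5% CO2. Compounds in DMSO then go in, and bioluminescence reflecting viable cell number is recorded over 40 h.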

[2] = qHTS RealTime-Glo MT Cell Viability Assay in HEK293 cells - 24 hour (AID 1224886); note: top concentration of the series differs between compounds; nearly all actives have a fitted effect of over 50% in size
Summary of the method: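 Reads taken at 0, 8, 16, 24, 32 and 40 h from the same wells. HEK293 cells (600/well) carried RealTime-Glo reagents from seeding, with compound added after a 5 h settle at 37 C.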

[3] = qHTS RealTime-Glo MT Cell Viability Assay in HEK293 cells - 8 hour (AID 1224887); note: top concentration of the series differs between compounds; nearly all actives have a fitted effect of over 50% in size
Summary of the method: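 Measured as luminescence from the same continuously cultured HEK293 wells at successive time points (0, 8, 16, 24, 32, 40 h) after compound addition. Reagent present from seeding; dosing at 5 h; incubation 37 C.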

[4] = A CellTox Green Cytotoxicity Assay to monitor cytotoxicity in HEK293 cells - 16 hour (AID 1224888); note: nearly all actives have a fitted effect of over 35% in size
Summary of the method: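 Homogeneous no-lysis format: HEK293 cell suspension mixed with CellTox Green reagent, seeded, incubated 5 h at 37 C/5% CO2, then dosed by pintool with compound in DMSO.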

[5] = qHTS RealTime-Glo MT Cell Viability Assay in HepG2 cells - 0 hour (AID 1224889); note: nearly all actives have a fitted effect of over 50% in size
Summary of the method: as §1

[6] = A CellTox Green Cytotoxicity Assay to monitor cytotoxicity in HepG2 cells - 8 hour (AID 1224890); note: nearly all actives have a fitted effect of over 45% in size
Summary of the method: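 Fluorescent DNA-binding dye, 600 HepG2 cells/well, 5 h preincubation then compound in DMSO; same plates read at 0–40 h, 37 C.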

[7] = qHTS assay to identify small molecule antagonists of the estrogen receptor alpha (ER-alpha) signaling pathway using the BG1 cell line in the presence of 0.1 nM 17-beta-estradiol - cell viability counter screen (AID 1259241); note: nearly all actives have a fitted effect of over 40% in size
Summary of the method: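 VM7Luc4E2 cells (endogenous ER-alpha, 4×ERE-luciferase), hormone-starved 5 days in charcoal-stripped FBS, were treated with compounds plus 0.1 nM 17beta-estradiol for 22 hr at 37C; viability read in same wells as CellTiter-Fluor live-cell protease fluorescence.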

[8] = qHTS assay to identify small molecule antagonists of the androgen receptor (AR) signaling pathway using the MDA cell line in the presence of 0.5 nM R1881 - cell viability counter screen (AID 1259242); note: nearly all actives have a fitted effect of over 45% in size
Summary of the method: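 Human breast carcinoma MDA-kb2 cells, cultured without CO2, receive compounds alongside 0.5 nM (final) R1881 agonist. After 16 hr at 37C, viability is taken as live-cell protease signal.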

[9] = biological target: Estrogen receptor (Homo sapiens) (UniProt P03372); experiment: qHTS assay to identify small molecule antagonists of the estrogen receptor alpha (ER-alpha) signaling pathway using the BG1 cell line in the presence of 0.1 nM 17-beta-estradiol (AID 1259244); note: nearly all actives have a fitted effect of over 50% in size
Summary of the method: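 Seeding of stripped-serum-adapted VM7Luc4E2 cells, 24 h attachment, compound transfer, then 0.1 nM final 17beta-estradiol; after 22 h incubation, ONE-Glo reagent and luminescence reading.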

[10] = qHTS assay to identify small molecule HDAC inhibitors (AID 1259364); note: potency is the fitted concentration of half-maximal effect;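 note: wild-type HCT-116 cells with endogenous class I/II HDAC activity; nearly all actives have a fitted effect of over 45% in size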
Summary of the method: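 After a 2 hr compound incubation (37C, 5% CO2), HCT-116 cells seeded at 1,500/well the day before received HDAC-Glo reagent; signal read as luminescence after 30 min at room temperature.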

[11] = qHTS assay to identify small molecule HDAC inhibitors - cell viability counter screen (AID 1259365)
Summary of the method: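 Wild-type HCT-116 cells were seeded at 1,500 per well, incubated overnight at 37 C, then exposed to compounds in DMSO for 2hr. Viability was read by CellTiter-Glo luminescence after 30min at room temperature.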

[12] = qHTS assay to identify small molecule agonists of the sonic hedgehog signaling (Shh) pathway - cell viability counter screen (AID 1259366); note: nearly all actives have a fitted effect of over 50% in size
Summary of the method: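 NIH/3T3-derived 3T3 Gli1-Luc cells (stable Gli1-responsive firefly luciferase reporter) were seeded, rested 4 hr at 37 C/5% CO2, then exposed to compounds in DMSO for 24 hr; viability was read by CellTiter-Fluor fluorescence in the same wells.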

[13] = qHTS assay to identify small molecule agonists of the sonic hedgehog signaling (Shh) pathway (AID 1259368; calls by dose curve; note: series mostly up to about 92 µM; nearly all actives have a fitted effect of over 15% in size)
Summary of the method: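 Stable NIH/3T3 Gli1-Luc reporter clone; 24 hr cpd exposure after a 4 hr settling period; luminescence endpoint.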

[14] = qHTS assay to identify small molecule antagonists of the sonic hedgehog signaling (Shh) pathway (AID 1259369; calls by dose curve; note: nearly all actives have a fitted effect of over 45% in size)
Summary of the method: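 Gli1 transcriptional reporter (firefly Luc) in NIH/3T3 background, conditioned-medium activated. 24hr exposure, luminescence endpoint.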

[15] = qHTS assay to identify small molecule agonists of the androgen receptor (AR) signaling pathway in the presence of an antagonist - cell viability counter screen (AID 1259379);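 note: MDA-kb2 human breast cancer cells carrying an MMTV luciferase reporter; series mostly up to about 92 µM; nearly all actives have a fitted effect of over 25% in size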
Summary of the method: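 Counter screen for cell viability run in parallel with the AR agonist-mode luciferase assay. MDA-kb2 cells were co-treated with nilutamide (3.0uM final) and compounds, then incubated 16 hr at 37C, and CellTiter-Fluor fluorescence was measured.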

[16] = qHTS assay to identify small molecule phospholipidosis (PLD) inducers (AID 1259344; active = well fitted curve in the direction sought with a large enough effect; an effect the other way counts as inactive or inconclusive)
Summary of the method: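 Accumulated phospholipid, stained red by LipidTOX during 24 h compound treatment of HepG2 cells at 37 C, is quantified from images as pit number and intensity, normalised per cell using Hoechst-stained nuclei.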

[17] = qHTS assay to identify small molecule antagonists of the sonic hedgehog signaling (Shh) pathway - cell viability counter screen (AID 1259367); note: nearly all actives have a fitted effect of over 55% in size
Summary of the method: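 CellTiter-Fluor signal in conditioned medium-stimulated 3T3 Gli1-Luc cells, 23 hr compound exposure, 37C.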

[18] = biological target: Estrogen receptor beta (Homo sapiens) (UniProt Q92731); experiment: qHTS assay to identify small molecule agonists of the estrogen receptor beta (ER-beta) signaling pathway (AID 1259377; active = well fitted activation curve with a large enough effect in the signal ratio in the repeat runs, not every such curve was filed as active; the % refers to the signal ratio)
Summary of the method: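 ER-beta-UAS-bla HEK293T (GripTite) cells carrying a UAS-driven beta-lactamase reporter, in medium with 2% charcoal-stripped FBS, were exposed to compounds for 16 hr at 37C; LiveBLAzer B/G FRET substrate was then added and fluorescence read after 2 hours at room temperature.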

[19] = biological target: Estrogen receptor beta (Homo sapiens) (UniProt Q92731); experiment: qHTS assay to identify small molecule antagonists of the estrogen receptor beta (ER-beta) signaling pathway (AID 1259378; active = well fitted inhibition curve with a large enough effect in the signal ratio in the repeat runs, not every such curve was filed as active; the % refers to the signal ratio)
Summary of the method: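 Antagonist mode: compounds added to beta-lactamase reporter HEK293T ER-beta-UAS cells stimulated with E2 (1nM final), 16 hr at 37C. LiveBLAzer B/G FRET substrate, 2 hours room temperature, fluorescence read-out.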

[20] = biological target: Androgen receptor (Homo sapiens) (UniProt P10275); experiment: qHTS assay to identify small molecule antagonists of the androgen receptor (AR) signaling pathway using the MDA cell line in the presence of 0.5 nM R1881 (AID 1259243); note: nearly all actives have a fitted effect of over 50% in size
Summary of the method: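 Cells: MDA-kb2 (MMTV-luc). Stimulus: 0.5 nM R1881. Time: 16 hr, 37C, no CO2. Detection: ONE-Glo luminescence after 30 min at RT.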

Chain of Estrogen receptor (Homo sapiens) (P03372 whole entry, looked up): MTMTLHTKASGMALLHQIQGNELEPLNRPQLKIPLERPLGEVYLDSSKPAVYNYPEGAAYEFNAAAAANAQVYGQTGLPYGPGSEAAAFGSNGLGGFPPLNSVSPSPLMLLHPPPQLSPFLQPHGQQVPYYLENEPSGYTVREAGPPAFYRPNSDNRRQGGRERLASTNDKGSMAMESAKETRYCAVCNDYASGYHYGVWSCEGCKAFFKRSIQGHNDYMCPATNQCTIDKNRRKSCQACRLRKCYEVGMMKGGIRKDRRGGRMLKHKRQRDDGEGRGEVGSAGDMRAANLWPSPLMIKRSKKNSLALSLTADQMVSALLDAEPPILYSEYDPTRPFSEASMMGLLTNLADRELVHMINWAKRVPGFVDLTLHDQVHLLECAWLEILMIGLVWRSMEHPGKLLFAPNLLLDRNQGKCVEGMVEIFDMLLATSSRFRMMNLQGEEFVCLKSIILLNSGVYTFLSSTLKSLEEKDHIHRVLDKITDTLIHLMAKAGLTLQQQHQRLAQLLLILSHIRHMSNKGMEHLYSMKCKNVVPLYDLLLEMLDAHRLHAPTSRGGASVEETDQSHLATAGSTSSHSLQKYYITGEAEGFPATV
Chain of Estrogen receptor beta (Homo sapiens) (Q92731 whole entry, looked up): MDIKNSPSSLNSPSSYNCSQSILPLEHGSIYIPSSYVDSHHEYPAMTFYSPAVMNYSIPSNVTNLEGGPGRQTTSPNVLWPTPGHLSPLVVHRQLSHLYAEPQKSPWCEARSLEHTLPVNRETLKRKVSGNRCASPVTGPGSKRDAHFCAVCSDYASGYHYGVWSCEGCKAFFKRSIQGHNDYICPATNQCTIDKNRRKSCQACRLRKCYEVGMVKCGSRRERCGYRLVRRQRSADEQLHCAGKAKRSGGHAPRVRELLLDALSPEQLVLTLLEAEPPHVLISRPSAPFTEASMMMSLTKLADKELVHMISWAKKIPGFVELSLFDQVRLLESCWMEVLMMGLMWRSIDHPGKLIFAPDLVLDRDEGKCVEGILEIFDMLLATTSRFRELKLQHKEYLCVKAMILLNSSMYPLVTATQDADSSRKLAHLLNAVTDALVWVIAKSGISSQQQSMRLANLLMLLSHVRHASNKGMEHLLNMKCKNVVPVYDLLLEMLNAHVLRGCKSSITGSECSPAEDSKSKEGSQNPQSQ
Chain of Androgen receptor (Homo sapiens) (P10275 whole entry, looked up): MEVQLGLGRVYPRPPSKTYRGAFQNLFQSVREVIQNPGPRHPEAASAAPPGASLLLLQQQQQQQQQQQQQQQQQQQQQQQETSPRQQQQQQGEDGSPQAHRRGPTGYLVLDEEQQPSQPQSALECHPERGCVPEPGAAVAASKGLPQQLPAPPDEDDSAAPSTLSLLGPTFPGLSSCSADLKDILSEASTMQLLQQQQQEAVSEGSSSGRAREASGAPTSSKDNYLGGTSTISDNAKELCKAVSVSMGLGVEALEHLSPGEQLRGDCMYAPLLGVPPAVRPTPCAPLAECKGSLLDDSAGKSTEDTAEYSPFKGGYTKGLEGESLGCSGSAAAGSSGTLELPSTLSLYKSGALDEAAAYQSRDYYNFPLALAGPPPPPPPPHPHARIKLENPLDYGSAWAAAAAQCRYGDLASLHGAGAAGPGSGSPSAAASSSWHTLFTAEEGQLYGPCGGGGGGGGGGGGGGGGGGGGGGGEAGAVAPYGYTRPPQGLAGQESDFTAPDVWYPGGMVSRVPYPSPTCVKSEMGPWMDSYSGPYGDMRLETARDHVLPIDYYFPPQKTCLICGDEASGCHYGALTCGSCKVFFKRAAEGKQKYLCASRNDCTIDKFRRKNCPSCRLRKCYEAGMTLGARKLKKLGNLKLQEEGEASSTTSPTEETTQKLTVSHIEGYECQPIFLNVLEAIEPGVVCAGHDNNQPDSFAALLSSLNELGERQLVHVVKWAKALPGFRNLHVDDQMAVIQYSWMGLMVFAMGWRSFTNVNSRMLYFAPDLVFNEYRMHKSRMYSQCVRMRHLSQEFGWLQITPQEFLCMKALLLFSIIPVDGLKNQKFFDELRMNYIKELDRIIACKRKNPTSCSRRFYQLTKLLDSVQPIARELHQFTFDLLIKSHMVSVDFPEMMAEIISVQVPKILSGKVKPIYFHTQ

Row | SMILES | outcome [1] | Potency [2] | Potency [3] | outcome [4] | Potency [5] | Potency [6] | Potency [7] | outcome [8] | Potency [9] | Potency [10] | outcome [11] | Potency [12] | outcome [13] | Potency [14] | Potency [15] | outcome [16] | Potency [17] | Potency [18] | Potency [19] | Potency [20]
1 | O=S(=O)(O)c1ccc2ccccc2c1 | inactive | inactive | inactive | inactive | inactive | inactive | inactive | inactive | inactive | inactive | inactive | inactive | inactive | inactive | inactive | – | – | – | – | –
2 | CC(=O)OCC(=O)[C@@]12N=C(C)O[C@@H]1C[C@H]1[C@@H]3CCC4=CC(=O)C=C[C@]4(C)[C@H]3[C@@H](O)C[C@@]12C | inactive | inactive | inactive | inactive | inactive | inactive | inactive | inactive | inactive | inactive | inactive | inactive | inactive | inactive | inactive | inactive | inactive | inactive | inactive | –
3 | CC(=O)Nc1ccccc1 | inactive | inactive | inactive | inactive | inactive | inactive | inactive | inactive | inactive | inactive | inactive | inactive | – | inactive | inactive | inactive | inactive | inactive | inactive | –
4 | c1ccc(OCCOc2ccccc2)cc1 | inactive | inactive | inactive | inactive | inactive | inactive | inactive | inactive | inactive | 27.3 µM (active) | inactive | inactive | inactive | inactive | inactive | – | – | inactive | inactive | –
5 | CC1=CCC2CC1C2(C)C (centres undefined) | inactive | inactive | inactive | inactive | inactive | inactive | inactive | inactive | inactive | inactive | inactive | inactive | inactive | inactive | inactive | inactive | – | inactive | inactive | –
6 | CCCCCCCCCCCCS | inactive | inactive | inactive | inactive | inactive | inactive | inactive | inactive | inactive | inactive | inactive | inactive | inactive | inactive | inactive | – | – | inactive | inactive | –
7 | CC1CCC(C(C)C)C(O)C1 (centres undefined) | inactive | inactive | inactive | inactive | inactive | inactive | inactive | inactive | – | inactive | inactive | inactive | inactive | inactive | inactive | – | inactive | inactive | inactive | inactive
8 | O=C=NCCCCCCN=C=O | inactive | inactive | inactive | inactive | inactive | inactive | inactive | inactive | inactive | inactive | inactive | inactive | inactive | inactive | inactive | – | – | inactive | inactive | –
